# FMDV inh: foot and mouth disease virus antiviral activity. FMDV antiviral cell-based qHTS. Potency, µM (top dose mostly 57.9 µM), without a hit: at the highest dose activity change, negative = inhibition, usual class: inhibitors. 410,000 compounds, 1.2% hits. AID 1159524; calls by dose curve; tested in HEK293T cells; also: read-out not given here; potency is read from the fitted curve at half-maximal effect; % is scaled to controls: 0 for no effect and ±100 for the full control effect; nearly all actives have a fitted effect of over 45% in size
# Cycloheximide cs: counter-screen hit for Shiga toxin inhibitors, cycloheximide. max response, %. 300,000 compounds, 12% hits. AID 2314. cell reporter, cycloheximide protein synthesis inhibition counterscreen; in the data active = max response mostly above about 13%, no sharp cut-off; inactive = mostly below about 14%; also: read at 38.3 µM for the half of the compounds with a filed dose; 0% is about no effect
# Shiga inhibitor: blocks Shiga toxin action in Vero cells. Vero cells, Shiga toxin protein synthesis inhibition reporter. inhibition, % at 38.7 µM. 290,000 compounds, 9.2% hits; in the data active = inhibition mostly above about 28%, no sharp cut-off; inactive = mostly below about 43%; also: 0% is about no effect
# Sm TGR block: blocks Schistosoma mansoni thioredoxin glutathione reductase | Q962Y6 | purified TGR, DTNB reduction, TNB absorbance 405 nm | Potency, µM (doses to about 114 µM), for the others: at the top dose activity change, negative = inhibition, actives largely listed as inhibitors | 360,000 compounds, 3% hits | AID 485364; active = well fitted inhibition curve with a large enough effect; inconclusive = small, poorly fitted or top-dose-only effect; inactive = no such curve, though single readings can be large or run the other way; also: potency is read from the fitted curve at half-maximal effect; % is scaled to controls: 0 for no effect and ±100 for the full control effect; nearly all actives have a fitted effect of over 60% in size
#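 Kinetic colorimetric format: TGR-catalysed, NADPH-driven DTNB reduction monitored via TNB absorbance. Enzyme dispensed at 20 nM; compound exposure 15 min at room temperature before reaction start.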
# * hit, by the source's call; ? = inconclusive; · = no result shown; + = active, no number; [ ] = remark or other dose. This is a sample that favours compounds with a hit; in the whole collection about 12% have one here.
SMILES,FMDV inh,Cycloheximide cs,Shiga inhibitor,Sm TGR block
Cc1ccc(-c2nc(-c3cccnc3)no2)cc1,13%,48*,90*,7%
COc1ccc(-c2ccc([C@H]3[C@@H]4C=CCC[C@@]4(C)C(=O)N3Cc3ccccc3)c(F)c2)cc1OC,?,37*,36,-5%
CCOc1cccc(C(=O)Nc2ccc(-c3nc4ncccc4o3)cc2C)c1,-13%,·,·,29%
NCCOB(c1ccccc1)c1ccccc1,30%,·,·,·
COc1ccc(-c2nc(CS(=O)CC(=O)NCCC3=CCCCC3)c(C)o2)cc1 (centres undefined),0%,31*,81,40µM*
Cc1ccc2[nH]c(O)c(N=Nc3ccccc3C)c2c1,27%,-2,28,22µM*
Cn1nnnc1SCC(=O)Nc1ccc(Oc2ccc(Cl)cc2)cc1,·,-4,-6,-10%
CCOC(=O)c1cc(-c2ccc3c(c2)OCCO3)n[nH]1,-6%,48*,61*,4%
O=[N+]([O-])c1ccc(CNc2cccc(Cl)c2)s1,?,-2,25,-18%
CCC(C)NC(=O)CSc1nnc(-c2ccoc2C)n1CC1CCCO1 (centres undefined),-21%,-4,-14,10%
CCCCc1c(C)nc2cc(-c3ccco3)[nH]n2c1=O,35%,34*,79*,-29%
Cc1ccc(NC(=O)C(=O)NCCCN2CCOCC2)cc1C,-20%,·,·,1%
Cc1ccc2nc(-c3ccc(O)cc3)oc2c1,13µM*,19*,14,19%
COc1ccccc1CNC(=O)CCCn1c(=O)c2ccccc2n(Cc2ccccc2C#N)c1=O,-11%,·,·,4%
COc1ccc(-c2noc(CNC(=O)c3ccccc3Br)n2)cc1,-18%,·,·,-1%
COC(=O)N/N=C/c1ccc(OS(=O)(=O)c2ccc(C)cc2)c(OC)c1,-4%,-6,21,10%
Cc1ccccc1Nc1nc(-c2sc(NC(=O)c3cccc(Cl)c3)nc2C)cs1,·,19*,44,11%
Cc1ccccc1N(CC(=O)NCc1ccco1)C(=O)CNS(=O)(=O)c1ccc(F)cc1,25%,-2,1,40µM*
COc1ccc(NC(=O)c2cc(-c3ccc(F)cc3)no2)cc1OC,20%,·,·,-1%
O=C(Nc1ccc2oc(-c3cccc(F)c3)nc2c1)c1ccccc1F,2%,8,-6,2%
CC(NC(=O)c1cc(COc2ccc3ncccc3c2)on1)c1ccc(F)cc1 (centres undefined),1.8µM*,5,7,-14%
COc1ccc(NC(=O)CCc2c(C)nc3c(-c4ccc(F)cc4)c(C)nn3c2C)c(OC)c1,?,·,·,8%
Brc1cc(Br)c2nc(-c3ccc(N4CCOCC4)cc3)ccc2c1,35%,38*,55*,?
Nc1nc(N)c2cc(Sc3ccc(Cl)cc3)ccc2n1,-18%,·,·,·
C(=N\Nc1nc2ccccc2[nH]1)/c1cccc2nccnc12,16%,31*,29,5%
SMILES,FMDV inh,Cycloheximide cs,Shiga inhibitor,Sm TGR block
Cc1ccc2c(=O)cc(C(=O)Nc3nnc(CC(C)C)s3)oc2c1C,-23%,·,·,11%
CC(C)(C)c1cc(C(=O)N/N=C/c2ccco2)n[nH]1,75%,33*,43,-2%
O=C(Nc1ccc(S(=O)(=O)Nc2ncccn2)cc1)c1cccnc1,12%,59*,114*,3%
CN(C)c1cccc(C(=O)OCc2cc(=O)oc3cc(O)ccc23)c1,5%,16*,49,-4%
CC(C)c1ccc(C(=O)Nc2cccnc2)cc1,-12%,36*,·,5%
COc1ccc(C(=O)Nc2nc(C)cc(C)n2)cc1[N+](=O)[O-],-10%,10,-5,-7%
O=C(NCCSCc1ccco1)c1ccc(=O)[nH]c1,11%,-3,-8,35µM*
CCn1nccc1C(=O)Nc1nccs1,-11%,4,5,-1%
Cc1nn(C)c(C)c1S(=O)(=O)N(CC(=O)NCCc1ccccc1)c1ccc(C(C)C)cc1,-26%,·,·,0%
Cc1cccc(N2CCN(C(=O)Cn3c(=O)c4cccn4c4ccc(F)cc43)CC2)c1C,-5%,·,·,-12%
COCCNC(=O)Cn1c(=O)c2cccn2c2ccc(F)cc21,-8%,·,·,3%
Cc1ccc2nc(SCC(=O)N3CCN(C(=O)c4ccco4)CC3)[nH]c2c1,-4%,10,12,6%
N#Cc1ccsc1NC(=O)COc1ccc(-c2nnco2)cc1,37%,35*,99*,-22%
Cc1nc(C)c(-c2csc(Nc3ccccn3)n2)s1,-24%,49*,112*,?
CCOc1cc(-c2c(C#N)c(N)nc3c2CCc2ccccc2-3)ccc1O,?,-3,11,-15%
CCc1ccccc1NC(=O)Nc1nnc(N(C)Cc2ccccc2)s1,-11%,·,·,-11%
Cc1cc(C)cc(NC(=S)NC2CC3CCCC(C2)N3C2CCCC2)c1 (centres undefined),-22%,-1,-16,13µM*
Fc1cnc(N2CCOCC2)nc1N1CCc2ccccc21,1%,12,+,-13%
CCc1ccc2oc(C(=O)Nc3cc(C)ccc3C)cc(=O)c2c1,-7%,·,·,3%
CCN1C(=O)c2ccccc2S(=O)c2ccc(C(=O)N3CCOCC3)cc21 (centres undefined),5%,1,12,15%
COC(=O)CSc1ncnc2c1sc1nc3c(cc12)COC(C)(C)C3,?,6,-3,2%
CC(=O)Nc1ccc(S(=O)(=O)Oc2cccc(N3C(=O)C4CCCCC4C3=O)c2)cc1 (centres undefined),18µM*,2,-11,12%
Cc1cccc(NC(=O)Nc2ccccn2)c1C,10%,11,47,3%
O=c1c2ccccc2oc2nc(-c3ccco3)n(Cc3ccccc3)c(=O)c12,33%,5,6,-25%
CC(=O)N1CCCc2cc(S(=O)(=O)NCc3ccccc3Cl)ccc21,30%,·,·,16%
SMILES,FMDV inh,Cycloheximide cs,Shiga inhibitor,Sm TGR block
CCOc1ccc(CNC(=O)C2Cc3cc(S(=O)(=O)N4CCCCCC4)ccc3N2C(C)=O)cc1 (centres undefined),-29%,·,·,-2%
CCCCCCCCCCCCCCCCOCC(CO)OC (centres undefined),-12%[6.7 µM],·,·,·
Cc1noc2ncnc(N3CCN(c4cccc(Cl)c4)CC3)c12,25µM*,-8,-4,7%
Cc1cc(C)cc(NC(=S)Nc2cccc3ccccc23)c1,17%,-2,-15,-12%
CCc1ccc(NC(=O)COc2ccc3c(c2)OCO3)cc1,45%,31*,42*,0%
CC(=O)c1ccc(NC(=O)COC(=O)c2c3c(nc4ccccc24)/C(=C\c2cccs2)CCC3)cc1,?,15*,17,8%

# Screening data as filed in PubChem BioAssay.
